PubChem BioAssay
Active and inactive are the calls of the source.

What was measured:
[1] = system: Plasmodium falciparum Sir2 (PF13_0152, Sir2A); experiment: Plasmodium falciparum Sir2A binding compounds – biochemical, small-molecule microarray, 635 nm fluorescence, primary screen (AID 1098); conditions: fluorescence 635 nm, higher = more signal;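 further: score merges spot fluorescence intensity with its signal-to-noise ratio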
[2] = probe aDKK1 binding to arrayed compounds – biochemical, biotinylated probe, 635/667 nm fluorescence, primary screen (AID 1099); conditions: small-molecule microarray, higher = more signal;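 further: score merges 667nm spot fluorescence with signal to noise across triplicate slides; reference of the scale not given here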
[3] = probe aCHRDL2 binding to arrayed compounds – biochemical, biotinylated probe, 635/667 nm fluorescence, primary screen (AID 1100); conditions: small-molecule microarray, higher = more signal
[4] = change in splice reporter luminescence, either direction, cell-based, HEK293, spliceosome inhibition project, primary screen (AID 1101); conditions: HEK293 splicing luciferase reporter, 24 h, higher = more signal, called active from +8 up or from −8 down;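 further: HEK293 cells carrying a splicing-competent luciferase reporter gene; test concentration not given here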
[5] = biological target: Fibroblast growth factor 10 (Homo sapiens) (UniProt O15520); experiment: compounds binding fibroblast growth factor 10 – biochemical, small-molecule microarray, 635 nm fluorescence, primary screen (AID 1102); conditions: FGF10 binding, fluorescence 635 nm, higher = more signal
Sequence of Fibroblast growth factor 10 (Homo sapiens) (O15520 whole entry, looked up): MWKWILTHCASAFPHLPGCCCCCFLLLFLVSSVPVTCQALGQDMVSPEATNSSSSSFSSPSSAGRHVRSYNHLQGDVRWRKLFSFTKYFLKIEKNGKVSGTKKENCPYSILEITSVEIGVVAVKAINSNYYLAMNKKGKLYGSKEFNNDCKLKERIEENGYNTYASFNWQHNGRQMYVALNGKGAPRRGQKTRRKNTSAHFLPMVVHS

[6] = system: glycogen synthase kinase-3 (GSK3A per assay name; protocol says GSK3B); experiment: compounds binding glycogen synthase kinase-3 – biochemical, small-molecule microarray, 635 nm fluorescence, GSK3A, primary screen (AID 1103); conditions: fluorescence 635 nm, higher = more signal; further: the record names both GSK3A and GSK3B
[7] = biological target: Epidermal growth factor receptor (Homo sapiens) (UniProt P00533); experiment: compounds binding epidermal growth factor receptor – biochemical, small-molecule microarray, 635 nm fluorescence, primary screen (AID 1104); conditions: EGFR binding, higher = more signal;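 further: score merges 667 nm emission intensity with spot signal to noise over triplicate slides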
Sequence of Epidermal growth factor receptor (Homo sapiens) (P00533 whole entry, looked up): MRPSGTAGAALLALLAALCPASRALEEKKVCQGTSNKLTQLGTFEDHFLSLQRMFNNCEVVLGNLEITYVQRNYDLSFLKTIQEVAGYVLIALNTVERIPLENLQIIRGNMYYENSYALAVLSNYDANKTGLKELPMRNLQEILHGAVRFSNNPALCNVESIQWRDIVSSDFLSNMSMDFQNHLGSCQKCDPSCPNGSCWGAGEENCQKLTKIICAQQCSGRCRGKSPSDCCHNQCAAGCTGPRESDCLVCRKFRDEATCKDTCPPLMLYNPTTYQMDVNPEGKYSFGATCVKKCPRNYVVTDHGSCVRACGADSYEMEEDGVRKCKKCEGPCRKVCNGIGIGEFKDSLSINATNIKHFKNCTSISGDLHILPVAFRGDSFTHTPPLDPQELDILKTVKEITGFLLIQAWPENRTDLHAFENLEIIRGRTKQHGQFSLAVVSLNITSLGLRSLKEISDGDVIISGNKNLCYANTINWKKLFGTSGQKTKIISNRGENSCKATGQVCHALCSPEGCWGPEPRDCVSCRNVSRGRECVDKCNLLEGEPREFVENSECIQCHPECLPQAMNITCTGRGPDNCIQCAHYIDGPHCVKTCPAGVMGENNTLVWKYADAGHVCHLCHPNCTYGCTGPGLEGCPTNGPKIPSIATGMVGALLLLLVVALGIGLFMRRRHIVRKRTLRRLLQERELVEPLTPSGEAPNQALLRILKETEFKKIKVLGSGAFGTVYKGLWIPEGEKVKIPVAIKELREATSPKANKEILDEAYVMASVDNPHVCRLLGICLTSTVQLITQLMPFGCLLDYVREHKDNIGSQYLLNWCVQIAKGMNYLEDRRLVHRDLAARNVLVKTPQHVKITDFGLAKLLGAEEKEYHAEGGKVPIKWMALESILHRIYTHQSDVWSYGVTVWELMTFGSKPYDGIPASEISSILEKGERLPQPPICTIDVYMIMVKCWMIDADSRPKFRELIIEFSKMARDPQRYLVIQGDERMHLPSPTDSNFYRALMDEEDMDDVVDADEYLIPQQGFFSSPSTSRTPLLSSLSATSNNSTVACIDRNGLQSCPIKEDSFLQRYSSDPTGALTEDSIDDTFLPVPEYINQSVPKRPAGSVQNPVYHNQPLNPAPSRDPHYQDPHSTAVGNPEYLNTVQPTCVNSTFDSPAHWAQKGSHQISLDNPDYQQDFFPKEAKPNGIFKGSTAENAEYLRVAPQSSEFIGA

[8] = biological target: Follistatin-related protein 3 (Homo sapiens) (UniProt O95633); experiment: compounds binding follistatin-related protein 3 – biochemical, small-molecule microarray, 635 nm fluorescence, primary screen (AID 1105); conditions: FSTL3 binding, higher = more signal;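 further: score merges emission near 667 nm and signal to noise per printed spot across three slides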
Sequence of Follistatin-related protein 3 (Homo sapiens) (O95633 whole entry, looked up): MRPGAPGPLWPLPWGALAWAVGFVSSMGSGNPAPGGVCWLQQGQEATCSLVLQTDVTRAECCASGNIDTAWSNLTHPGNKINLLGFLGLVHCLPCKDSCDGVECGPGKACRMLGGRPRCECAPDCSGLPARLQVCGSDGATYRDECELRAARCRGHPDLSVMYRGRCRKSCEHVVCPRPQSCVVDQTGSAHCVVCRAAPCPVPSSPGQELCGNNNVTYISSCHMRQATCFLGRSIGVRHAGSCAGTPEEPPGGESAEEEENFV

[9] = biological target: Dickkopf-related protein 1 (Homo sapiens) (UniProt O94907); experiment: small molecules binding DKK1 protein – biochemical, small-molecule microarray, 635 nm fluorescence scan, primary screen (AID 1106); conditions: higher = more signal;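 further: score merges emission near 667 nm with signal to noise over three replicate slides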
Sequence of Dickkopf-related protein 1 (Homo sapiens) (O94907 whole entry, looked up): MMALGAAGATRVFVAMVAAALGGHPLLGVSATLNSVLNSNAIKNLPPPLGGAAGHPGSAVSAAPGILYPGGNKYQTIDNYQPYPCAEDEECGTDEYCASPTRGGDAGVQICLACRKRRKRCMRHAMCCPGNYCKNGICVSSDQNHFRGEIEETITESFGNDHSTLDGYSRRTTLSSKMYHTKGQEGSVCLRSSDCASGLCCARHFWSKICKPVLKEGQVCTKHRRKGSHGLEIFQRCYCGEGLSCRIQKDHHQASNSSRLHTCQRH

[10] = system: Inhibin beta A chain (activin A); experiment: small molecules binding activin A – biochemical, small-molecule microarray, 635 nm fluorescence scan, primary screen (AID 1107); conditions: INHBA, higher = more signal;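 further: mouse activin A protein probed at 4.33 µg/mL on printed slides; score merges bound-protein fluorescence near 667 nm with spot signal-to-noise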

SMILES | composite z-score [1] | composite z-score [2] | composite z-score [3] | z-score [4] | composite z-score [5] | composite z-score [6] | composite z-score [7] | composite z-score [8] | composite z-score [9] | composite z-score [10]
O=c1cccc(-c2cccc3ccccc23)o1 | 1.06 | 0.849 | 1.23 | 0.873 (inactive) | -0.52 | -0.274 | -1.18 | -0.218 | -0.951 | 1.46
CCOC(=O)C1=C[C@@H](C(C)(C)C)N(S(=O)(=O)c2ccc(C)cc2)[C@H]1c1ccc(Cl)c(Cl)c1 | 1.1 | 0.665 | 0.827 | 0.425 (inactive) | 0.733 | 1.3 | 0.481 | 0.924 | 0.023 | 0.326
CC(C)[Si]1(C(C)C)O[C@@H](c2ccccc2)c2cc(-c3ccc(-c4ccc(Cl)c(Cl)c4)o3)nc(CCc3ccccc3)c21 | -0.708 | 0.147 | 0.731 | 0.428 (inactive) | -0.707 | -0.345 | -0.844 | -1.54 | -1.25 | 0.949
Cc1ccc(S[C@]2(C(=O)NCCN3CCOCC3)CC(=O)N(C3CCCCC3)[C@@H]2c2ccc(CO)cc2)cc1 | 1.35 | -0.0443 | 0.781 | 0.114 (inactive) | -0.103 | 0.606 | -0.551 | 0.181 | -0.55 | 0.602
[N-]=[N+]=NCc1ccccc1C[C@]1(C(=O)NCC(O)CO)COC(c2ccc(OCCCO)cc2)=N1 (stereo not given in full) | 1.08 | 1.22 | 1.5 | 1.1 (inactive) | -0.0207 | -0.493 | -1.13 | 0.324 | -0.372 | 0.462
CC(C)CNC(=O)[C@@]1(C)c2ccccc2C(=O)N(C(C)C)[C@H]1c1ccc(CO)cc1 | 1.09 | 0.0084 | 0.567 | -0.0251 (inactive) | -1.42 | -1.29 | -0.741 | -0.542 | -0.854 | 1.26
CCOC(=O)N1C(c2ccc(OCCCO)cc2)=NC(C(=O)OC)N1C(=O)OCC (stereo not given) | 0.587 | -0.164 | 0.0258 | -0.641 (inactive) | 0.909 | 1.28 | 0.431 | 1.39 | 0.471 | -0.298
Cc1ccc(S[C@]2(C(=O)NCC(C)C)CC(=O)N(Cc3ccccc3)[C@@H]2c2ccc(CO)cc2)cc1 | 0.959 | -0.0941 | 1.09 | 0.00364 (inactive) | -0.514 | -0.919 | -1.14 | -0.979 | -1.06 | -0.417
